Measurements reported in PubChem BioAssay (NCI).
Compounds without any hit were thinned out: in the full panel of roughly 79,000, 15% have a hit. Activity calls are given as the source filed them. Cut-off read from the data, not from the text of the source: active = growth inhibition above about 70%; inactive = the rest.

Assays:
[1] = NCI Yeast Anticancer Drug Screen. Data for the rad52 strain (AID 147);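 note: 0% = growth of vehicle-treated control cultures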; conditions: S. cerevisiae rad52 mutant growth inhibition, stronger effect = higher value
Summary of the method: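 Yeast strain carrying a DNA damage repair alteration was exposed to test compounds. Growth inhibition was measured relative to vehicle-treated controls.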

[2] = NCI Yeast Anticancer Drug Screen. Data for the wt1 strain (AID 149);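 note: 0% = growth of vehicle-treated wt1 cultures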; conditions: S. cerevisiae wt1 strain (SPY 50644) growth inhibition, stronger effect = higher value
Summary of the method: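 Using yeast strain wt1, compound-induced growth inhibition was determined against vehicle-treated cultures.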

[3] = NCI Yeast Anticancer Drug Screen. Data for the rad50EPP+ strain (AID 151);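 note: 0% = growth of vehicle-treated control cultures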; conditions: S. cerevisiae rad50 mutant strain, stronger effect = higher value
Summary of the method: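 Yeast strain carrying rad50 alteration (rad50EPP+) exposed to compounds; growth inhibition measured relative to vehicle-treated controls.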

[4] = NCI Yeast Anticancer Drug Screen. Data for the mgt1 strain (AID 153); conditions: S. cerevisiae mgt1 mutant growth inhibition, stronger effect = higher value
Summary of the method: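 Yeast mgt1 strain (DNA repair/cell-cycle alteration panel) exposed to compounds; growth inhibition measured relative to vehicle-treated controls.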

[5] = NCI Yeast Anticancer Drug Screen. Data for the rad50 strain (AID 155);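 note: 0% = growth of vehicle-only cultures of the same strain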; conditions: S. cerevisiae rad50 strain growth inhibition, stronger effect = higher value
Summary of the method: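 Relative growth inhibition (compound vs vehicle) was measured in yeast with a defined repair-gene alteration.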

[6] = NCI Yeast Anticancer Drug Screen. Data for the mec2-1 strain (AID 157); conditions: S. cerevisiae mec2-1 strain, stronger effect = higher value
Summary of the method: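 mec2-1 yeast strain, carrying an alteration in DNA damage repair or cell cycle control, was exposed to compounds; growth inhibition was measured relative to vehicle-treated controls.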

[7] = NCI Yeast Anticancer Drug Screen. Data for the rad14 strain (AID 159);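 note: 0% = growth of vehicle-treated control cultures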; conditions: S. cerevisiae rad14 strain growth inhibition, stronger effect = higher value
Summary of the method: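 Screen for anticancer potential: a yeast strain altered in DNA damage repair is grown with compound, and reduced growth is quantified against vehicle controls.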

[8] = NCI Yeast Anticancer Drug Screen. Data for the sgs1 mgt1 strain (AID 161);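 note: 0% = growth of cultures given vehicle only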; conditions: S. cerevisiae sgs1 mgt1 strain, stronger effect = higher value
Summary of the method: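 Yeast cells carrying a defined DNA-repair defect were exposed to test compounds. Growth inhibition was measured relative to vehicle-treated controls.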

[9] = NCI Yeast Anticancer Drug Screen. Data for the CLN2oe strain (AID 163);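 note: 0% = growth of vehicle-only control cultures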; conditions: S. cerevisiae CLN2oe strain, stronger effect = higher value
Summary of the method: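 Yeast cells carrying a defined cell-cycle control alteration were exposed to test compounds. Growth inhibition was scored against vehicle-treated control cultures.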

[10] = NCI Yeast Anticancer Drug Screen. Data for the cln2 rad14 strain (AID 165);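 note: 0% = growth equal to vehicle treated cultures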; conditions: S. cerevisiae cln2 rad14 strain, stronger effect = higher value
Summary of the method: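 Yeast carrying cln2 and rad14 alterations (cell cycle control and DNA damage repair) were exposed to compounds. Growth inhibition was measured against vehicle-treated controls.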

[11] = NCI Yeast Anticancer Drug Screen. Data for the bub3 strain (AID 167); conditions: S. cerevisiae bub3 mutant strain, stronger effect = higher value
Summary of the method: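 Screening used yeast with an engineered genetic alteration affecting cell cycle control. Compound-exposed cultures were compared with vehicle cultures, and reduced growth was taken as inhibition.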

[12] = NCI Yeast Anticancer Drug Screen. Data for the wt2 strain (AID 169);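 note: 0% = growth of vehicle-treated yeast cultures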; conditions: S. cerevisiae wt2 strain growth inhibition, stronger effect = higher value
Summary of the method: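 Yeast cells were exposed to test compounds, and growth inhibition was measured relative to vehicle-treated controls.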

[13] = NCI Yeast Anticancer Drug Screen. Data for the mlh1 strain (AID 171);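 note: 0% = growth of vehicle-treated control cultures of the same strain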; conditions: S. cerevisiae mlh1 strain growth inhibition, stronger effect = higher value
Summary of the method: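 Yeast carrying a defined genetic alteration in DNA damage repair or cell cycle control were exposed to test compounds. Growth inhibition was measured relative to vehicle-treated controls.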

[14] = NCI Yeast Anticancer Drug Screen. Data for the sgs1 strain (AID 173);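 note: 0% = growth of vehicle-only control cultures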; conditions: S. cerevisiae sgs1 mutant, stronger effect = higher value
Summary of the method: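 Yeast mutant strains carrying defined defects in DNA damage repair or cell cycle control were exposed to test compounds. Growth inhibition was scored against vehicle-treated controls.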

[15] = NCI Yeast Anticancer Drug Screen. Data for the mlh1 rad18 strain (AID 175); conditions: S. cerevisiae mlh1 rad18 strain growth inhibition, stronger effect = higher value
Summary of the method: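 Growth inhibition of the yeast strain was measured after compound exposure and expressed relative to vehicle-treated controls. The strain carries defined defects in DNA damage repair.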

[16] = NCI Yeast Anticancer Drug Screen. Data for the rad18 strain (AID 177); conditions: S. cerevisiae rad18 mutant growth inhibition, stronger effect = higher value
Summary of the method: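 Yeast carrying a defined DNA damage repair alteration were exposed to compounds. Growth inhibition was expressed relative to vehicle-treated controls.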

[17] = at 5.0 µM (retest, dose inferred, filed as 0.5)
[18] = at 50.0 µM (retest, dose inferred, filed as 5.0)

Measured: growth inhibition

Nc1ccc(Cl)cc1C(=O)c1ccccc1
inactive: [1]; at 1.2 µM -15% | [1]; at 3.7 µM -16% | [1]; at 11.0 µM -15% | [1]; at 33.0 µM 46% | [2]; at 1.2 µM -20% | [2]; at 3.7 µM -10% | [2]; at 11.0 µM -10% | [2]; at 33.0 µM 39% | [3]; at 1.2 µM -7% | [3]; at 3.7 µM -2% | [3]; at 11.0 µM 4% | [3]; at 33.0 µM 44% | [4]; at 1.2 µM -28% | [4]; at 3.7 µM -42% | [4]; at 11.0 µM -43% | [4]; at 33.0 µM 3% | [5]; at 1.2 µM -17% | [5]; at 3.7 µM -19% | [5]; [17] 48% | [5]; at 11.0 µM -4% | [5]; at 33.0 µM 57% | [6]; at 1.2 µM -38% | [6]; at 3.7 µM -33% | [6]; [17] 54% | [6]; at 11.0 µM -18% | [6]; at 33.0 µM 0% | [7]; at 1.2 µM -25% | [7]; at 3.7 µM -23% | [7]; at 11.0 µM -15% | [7]; at 33.0 µM 46% | [8]; [17] -19% | [9]; at 1.2 µM 5% | [9]; at 3.7 µM -5% | [9]; at 11.0 µM 5% | [9]; at 33.0 µM 20% | [10]; [17] 57% | [11]; at 1.2 µM -35% | [11]; at 3.7 µM -40% | [11]; [17] -6% | [11]; at 11.0 µM -52% | [11]; at 33.0 µM -23% | [12]; at 1.2 µM -2% | [12]; at 3.7 µM -5% | [12]; at 11.0 µM -6% | [12]; at 33.0 µM 21% | [13]; at 1.2 µM -23% | [13]; at 3.7 µM -33% | [13]; at 11.0 µM -31% | [13]; at 33.0 µM 22% | [14]; at 1.2 µM -7% | [14]; at 3.7 µM 1% | [14]; at 11.0 µM 7% | [14]; at 33.0 µM 63% | [15]; [17] 39% | [16]; at 1.2 µM -12% | [16]; at 3.7 µM -12% | [16]; at 11.0 µM -2% | [16]; at 33.0 µM 69%
active: [1]; at 100.0 µM 97% | [2]; at 100.0 µM 98% | [3]; at 100.0 µM 90% | [4]; at 100.0 µM 97% | [5]; [18] 82% | [5]; at 50.0 µM 91% | [5]; at 100.0 µM 97% | [6]; [18] 86% | [6]; at 50.0 µM 72.2% | [6]; at 100.0 µM 97% | [7]; at 100.0 µM 97% | [8]; [18] 98% | [8]; at 50.0 µM 90.7% | [9]; at 100.0 µM 97% | [10]; [18] 96% | [10]; at 50.0 µM 71.4% | [11]; [18] 96% | [11]; at 50.0 µM 88.1% | [11]; at 100.0 µM 96% | [12]; at 100.0 µM 97% | [13]; at 100.0 µM 97% | [14]; at 100.0 µM 98% | [15]; [18] 81% | [15]; at 50.0 µM 88.4% | [16]; at 100.0 µM 97%

Oc1ccc(Cl)cc1Cc1ccccc1
active: [1]; at 11.0 µM 70% | [1]; at 33.0 µM 98% | [1]; at 100.0 µM 98% | [2]; at 33.0 µM 99% | [2]; at 100.0 µM 99% | [3]; at 33.0 µM 95% | [3]; at 100.0 µM 97% | [4]; at 11.0 µM 85% | [4]; at 33.0 µM 98% | [4]; at 100.0 µM 99% | [5]; at 33.0 µM 98% | [5]; [18] 86% | [5]; at 50.0 µM 92% | [5]; at 100.0 µM 98% | [6]; at 11.0 µM 77% | [6]; at 33.0 µM 84% | [6]; [18] 83% | [6]; at 50.0 µM 93.7% | [6]; at 100.0 µM 99% | [7]; at 33.0 µM 99% | [7]; at 100.0 µM 99% | [8]; at 50.0 µM 94.4% | [9]; at 11.0 µM 71% | [9]; at 33.0 µM 99% | [9]; at 100.0 µM 99% | [10]; [18] 99% | [10]; at 50.0 µM 92.9% | [11]; at 11.0 µM 70% | [11]; at 33.0 µM 100% | [11]; [18] 99% | [11]; at 50.0 µM 92.5% | [11]; at 100.0 µM 100% | [12]; at 33.0 µM 98% | [12]; at 100.0 µM 98% | [13]; at 33.0 µM 99% | [13]; at 100.0 µM 99% | [14]; at 33.0 µM 98% | [14]; at 100.0 µM 99% | [15]; [18] 70% | [15]; at 50.0 µM 93% | [16]; at 33.0 µM 95% | [16]; at 100.0 µM 97%
inactive: [1]; at 1.2 µM -21% | [1]; at 3.7 µM 4% | [2]; at 1.2 µM -41% | [2]; at 3.7 µM -11% | [2]; at 11.0 µM 60% | [3]; at 1.2 µM -52% | [3]; at 3.7 µM -15% | [3]; at 11.0 µM 28% | [4]; at 1.2 µM 11% | [4]; at 3.7 µM -2% | [5]; at 1.2 µM -46% | [5]; at 3.7 µM -43% | [5]; [17] 58% | [5]; at 11.0 µM 54% | [6]; at 1.2 µM -40% | [6]; at 3.7 µM 5% | [6]; [17] 54% | [7]; at 1.2 µM -23% | [7]; at 3.7 µM -23% | [7]; at 11.0 µM 54% | [8]; [17] -5% | [8]; [18] 44% | [9]; at 1.2 µM -11% | [9]; at 3.7 µM -30% | [10]; [17] 41% | [11]; at 1.2 µM -52% | [11]; at 3.7 µM -18% | [11]; [17] 36% | [12]; at 1.2 µM -53% | [12]; at 3.7 µM -16% | [12]; at 11.0 µM 54% | [13]; at 1.2 µM 12% | [13]; at 3.7 µM -9% | [13]; at 11.0 µM 69% | [14]; at 1.2 µM -23% | [14]; at 3.7 µM -17% | [14]; at 11.0 µM 66% | [15]; [17] 29% | [16]; at 1.2 µM -71% | [16]; at 3.7 µM -30% | [16]; at 11.0 µM 54%
